Laboratory results as given in article PMC7862700, “An all-to-all approach to the identification of sequence-specific readers for epigenetic DNA modifications on cytosine”.

Experiments:
Assay in all cases: DAPPL (digital affinity profiling via proximity ligation, sequencing); 10 mM Tris-HCl pH 7.5, 50 mM NaCl, 1 mM DTT, 4% glycerol, room temperature, 30 min; GST-TFs on glutathione beads, 16-mer random dsDNA library, 0.1% formaldehyde crosslink after washing; high values mean tight binding
Details in all cases: protein: recombinant; tags: N-terminal GST; dsDNA, one strand shown
FLI1 = target: T1, FLI1 (Homo sapiens, UniProt Q01543 1-452)
T1 sequence: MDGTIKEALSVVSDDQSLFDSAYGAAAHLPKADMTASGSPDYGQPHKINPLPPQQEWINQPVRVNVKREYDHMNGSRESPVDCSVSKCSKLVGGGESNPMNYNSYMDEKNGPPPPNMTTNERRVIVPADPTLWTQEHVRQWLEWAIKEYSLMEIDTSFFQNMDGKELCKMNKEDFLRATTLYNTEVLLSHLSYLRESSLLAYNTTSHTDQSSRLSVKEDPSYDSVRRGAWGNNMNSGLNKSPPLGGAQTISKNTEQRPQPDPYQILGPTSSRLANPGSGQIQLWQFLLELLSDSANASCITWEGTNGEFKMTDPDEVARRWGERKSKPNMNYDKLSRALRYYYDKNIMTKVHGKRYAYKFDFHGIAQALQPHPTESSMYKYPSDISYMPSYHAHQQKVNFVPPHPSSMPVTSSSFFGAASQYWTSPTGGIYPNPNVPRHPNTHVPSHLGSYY
How it was run: (§1)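 Pools were built from human transcription factors expressed in yeast as GST fusions, captured on glutathione beads and DNA-barcoded, along with a tag-only sample. Incubation with 200 nmole of a 16-mer random double-stranded DNA library lasted 30 min at room temperature in Tris/NaCl/DTT/glycerol buffer, and was followed by washing, 0.1% formaldehyde crosslinking, proximity ligation, PCR amplification and Illumina NextSeq500 sequencing. Binding signal is the quotient of each hexamer's read frequency for a factor and its frequency for the tag-only sample.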

ELK1 = target: T2, ELK1 (Homo sapiens, UniProt P19419 1-428)
T2 sequence: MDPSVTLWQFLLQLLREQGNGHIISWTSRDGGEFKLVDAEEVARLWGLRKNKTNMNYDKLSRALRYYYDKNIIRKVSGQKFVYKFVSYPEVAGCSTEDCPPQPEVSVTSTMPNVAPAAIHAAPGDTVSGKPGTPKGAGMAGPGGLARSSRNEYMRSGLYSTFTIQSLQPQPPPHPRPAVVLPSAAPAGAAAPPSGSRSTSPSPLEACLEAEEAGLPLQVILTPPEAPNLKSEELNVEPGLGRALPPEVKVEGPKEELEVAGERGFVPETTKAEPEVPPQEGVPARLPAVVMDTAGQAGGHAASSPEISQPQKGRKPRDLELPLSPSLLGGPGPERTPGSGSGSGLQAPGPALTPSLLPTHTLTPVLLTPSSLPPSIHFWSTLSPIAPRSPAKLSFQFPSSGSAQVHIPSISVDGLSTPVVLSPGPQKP
How it was run: as §1

GABPA = target: T3, GABPA (Homo sapiens, UniProt Q06546 1-454)
T3 sequence: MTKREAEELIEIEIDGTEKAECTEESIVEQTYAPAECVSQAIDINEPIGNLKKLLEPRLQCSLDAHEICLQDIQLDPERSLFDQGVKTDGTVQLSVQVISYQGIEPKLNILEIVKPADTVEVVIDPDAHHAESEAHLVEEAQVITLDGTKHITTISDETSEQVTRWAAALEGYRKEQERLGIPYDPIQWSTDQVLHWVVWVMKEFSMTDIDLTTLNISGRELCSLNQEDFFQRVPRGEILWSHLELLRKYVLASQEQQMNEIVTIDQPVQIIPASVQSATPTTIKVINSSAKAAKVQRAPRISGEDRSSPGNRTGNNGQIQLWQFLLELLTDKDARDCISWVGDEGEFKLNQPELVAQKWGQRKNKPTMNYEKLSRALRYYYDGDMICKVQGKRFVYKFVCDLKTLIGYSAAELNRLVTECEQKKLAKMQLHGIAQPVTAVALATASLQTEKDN
How it was run: as §1

ERG = target: T4, ERG (Homo sapiens, UniProt P11308 1-479)
T4 sequence: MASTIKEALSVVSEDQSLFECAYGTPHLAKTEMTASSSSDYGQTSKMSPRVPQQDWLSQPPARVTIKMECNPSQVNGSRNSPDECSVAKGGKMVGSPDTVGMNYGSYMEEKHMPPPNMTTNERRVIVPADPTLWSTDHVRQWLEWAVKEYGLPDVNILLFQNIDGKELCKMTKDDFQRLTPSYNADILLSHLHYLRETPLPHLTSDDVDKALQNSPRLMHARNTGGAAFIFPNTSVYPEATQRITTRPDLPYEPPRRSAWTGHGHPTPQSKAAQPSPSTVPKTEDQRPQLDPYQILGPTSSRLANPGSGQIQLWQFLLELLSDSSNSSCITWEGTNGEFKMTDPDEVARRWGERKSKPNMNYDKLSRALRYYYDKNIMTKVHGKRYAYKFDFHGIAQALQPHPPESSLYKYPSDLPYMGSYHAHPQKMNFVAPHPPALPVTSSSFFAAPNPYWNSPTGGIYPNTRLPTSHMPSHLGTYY
How it was run: as §1

ELF1 = ELF1 (Homo sapiens, UniProt P32519 1-619)
How it was run: as §1

EHF = target: T5, EHF (Homo sapiens, UniProt Q9NZC4 1-300)
T5 sequence: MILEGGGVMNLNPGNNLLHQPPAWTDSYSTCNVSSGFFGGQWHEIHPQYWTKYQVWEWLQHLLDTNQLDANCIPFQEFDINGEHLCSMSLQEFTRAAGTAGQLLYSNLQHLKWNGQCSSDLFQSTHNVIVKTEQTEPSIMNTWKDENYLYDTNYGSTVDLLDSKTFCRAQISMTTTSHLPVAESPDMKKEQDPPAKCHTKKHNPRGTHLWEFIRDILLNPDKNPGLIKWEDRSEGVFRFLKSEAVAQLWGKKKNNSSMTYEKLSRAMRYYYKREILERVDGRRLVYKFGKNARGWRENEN
How it was run: as §1

SPI1 = SPI1 (Homo sapiens, UniProt P17947 1-270)
How it was run: as §1

SPIB = SPIB (Homo sapiens, UniProt Q01892 1-262)
How it was run: as §1

ELK3 = target: T6, ELK3 (Homo sapiens, UniProt P41970 1-407)
T6 sequence: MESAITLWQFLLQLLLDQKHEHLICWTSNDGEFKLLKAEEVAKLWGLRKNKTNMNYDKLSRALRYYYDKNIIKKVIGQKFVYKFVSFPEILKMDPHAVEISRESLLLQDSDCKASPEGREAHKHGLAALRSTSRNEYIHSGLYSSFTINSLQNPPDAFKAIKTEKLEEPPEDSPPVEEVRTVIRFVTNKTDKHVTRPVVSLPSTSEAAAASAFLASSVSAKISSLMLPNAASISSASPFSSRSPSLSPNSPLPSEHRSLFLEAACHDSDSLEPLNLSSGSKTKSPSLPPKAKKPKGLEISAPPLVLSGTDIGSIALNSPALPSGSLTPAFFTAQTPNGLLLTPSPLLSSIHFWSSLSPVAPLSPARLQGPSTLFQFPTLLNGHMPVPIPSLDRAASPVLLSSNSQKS
How it was run: as §1

FEV = target: T7, FEV (Homo sapiens, UniProt Q99581 1-238)
T7 sequence: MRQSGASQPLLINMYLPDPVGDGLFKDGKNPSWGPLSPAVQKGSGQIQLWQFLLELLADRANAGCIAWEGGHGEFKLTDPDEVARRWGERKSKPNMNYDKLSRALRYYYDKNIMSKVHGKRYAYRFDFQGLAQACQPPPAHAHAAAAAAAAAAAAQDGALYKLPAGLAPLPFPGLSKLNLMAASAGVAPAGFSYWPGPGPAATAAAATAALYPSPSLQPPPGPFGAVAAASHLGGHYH
How it was run: as §1

ETV5 = ETV5 (Homo sapiens, UniProt P41161 1-510)
How it was run: as §1

SPIC = target: T8, SPIC (Homo sapiens, UniProt Q8N5J4 1-248)
T8 sequence: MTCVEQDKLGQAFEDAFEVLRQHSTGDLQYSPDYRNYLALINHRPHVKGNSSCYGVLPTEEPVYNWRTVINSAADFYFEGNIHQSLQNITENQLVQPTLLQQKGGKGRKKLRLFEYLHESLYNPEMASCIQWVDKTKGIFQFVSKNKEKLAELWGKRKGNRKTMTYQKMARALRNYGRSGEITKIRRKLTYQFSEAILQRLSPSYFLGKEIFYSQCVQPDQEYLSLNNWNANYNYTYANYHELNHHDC
How it was run: as §1

ELF4 = ELF4 (Homo sapiens, UniProt Q99607 1-663)
How it was run: as §1

ELK4 = target: T9, ELK4 (Homo sapiens, UniProt P28324-2 1-405)
T9 sequence: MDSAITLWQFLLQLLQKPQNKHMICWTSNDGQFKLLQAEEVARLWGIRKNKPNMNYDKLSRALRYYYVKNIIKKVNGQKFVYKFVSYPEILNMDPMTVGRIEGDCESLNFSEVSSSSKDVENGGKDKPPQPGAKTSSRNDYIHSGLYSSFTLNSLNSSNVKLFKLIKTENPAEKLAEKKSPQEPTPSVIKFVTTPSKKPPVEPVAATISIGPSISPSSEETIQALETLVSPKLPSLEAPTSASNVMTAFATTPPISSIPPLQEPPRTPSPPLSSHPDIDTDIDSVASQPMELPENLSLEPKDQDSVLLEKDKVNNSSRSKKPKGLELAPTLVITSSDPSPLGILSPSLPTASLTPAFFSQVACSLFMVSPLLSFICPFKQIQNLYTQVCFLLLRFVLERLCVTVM
How it was run: as §1

ETV2 = target: T10, ETV2 (Homo sapiens, UniProt O00321 1-342)
T10 sequence: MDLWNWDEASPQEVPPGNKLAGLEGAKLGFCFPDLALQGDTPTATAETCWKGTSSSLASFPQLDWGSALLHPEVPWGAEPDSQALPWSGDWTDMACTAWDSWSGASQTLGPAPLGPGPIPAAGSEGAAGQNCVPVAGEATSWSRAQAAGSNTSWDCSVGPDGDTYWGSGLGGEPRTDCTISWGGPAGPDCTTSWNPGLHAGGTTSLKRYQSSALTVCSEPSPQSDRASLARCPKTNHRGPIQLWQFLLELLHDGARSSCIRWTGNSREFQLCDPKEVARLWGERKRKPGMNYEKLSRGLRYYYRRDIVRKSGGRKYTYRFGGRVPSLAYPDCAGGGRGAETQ
How it was run: as §1

ELF3 = target: T11, ELF3 (Homo sapiens, UniProt P78545 1-371)
T11 sequence: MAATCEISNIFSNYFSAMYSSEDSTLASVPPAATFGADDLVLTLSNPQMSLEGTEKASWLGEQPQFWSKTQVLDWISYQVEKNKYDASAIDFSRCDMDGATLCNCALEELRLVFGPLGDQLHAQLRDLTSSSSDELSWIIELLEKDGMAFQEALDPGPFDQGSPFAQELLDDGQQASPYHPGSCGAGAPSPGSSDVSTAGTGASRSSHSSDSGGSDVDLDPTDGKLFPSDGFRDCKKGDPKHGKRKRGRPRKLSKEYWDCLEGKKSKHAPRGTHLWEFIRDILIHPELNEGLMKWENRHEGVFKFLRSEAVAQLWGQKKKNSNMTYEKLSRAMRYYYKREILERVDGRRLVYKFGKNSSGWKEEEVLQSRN
How it was run: as §1

ETV1 = ETV1 (Homo sapiens, UniProt P50549 1-477)
How it was run: as §1

Chain of SPIB (Q01892 whole entry): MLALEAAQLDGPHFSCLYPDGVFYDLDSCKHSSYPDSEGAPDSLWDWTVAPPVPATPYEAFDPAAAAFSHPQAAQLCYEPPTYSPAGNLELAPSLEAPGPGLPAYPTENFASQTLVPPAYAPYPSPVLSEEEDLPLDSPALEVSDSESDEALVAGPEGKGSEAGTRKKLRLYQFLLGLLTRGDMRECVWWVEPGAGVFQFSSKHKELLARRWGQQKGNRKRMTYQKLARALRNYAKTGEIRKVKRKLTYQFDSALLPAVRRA
Chain of ELF4 (Q99607 whole entry): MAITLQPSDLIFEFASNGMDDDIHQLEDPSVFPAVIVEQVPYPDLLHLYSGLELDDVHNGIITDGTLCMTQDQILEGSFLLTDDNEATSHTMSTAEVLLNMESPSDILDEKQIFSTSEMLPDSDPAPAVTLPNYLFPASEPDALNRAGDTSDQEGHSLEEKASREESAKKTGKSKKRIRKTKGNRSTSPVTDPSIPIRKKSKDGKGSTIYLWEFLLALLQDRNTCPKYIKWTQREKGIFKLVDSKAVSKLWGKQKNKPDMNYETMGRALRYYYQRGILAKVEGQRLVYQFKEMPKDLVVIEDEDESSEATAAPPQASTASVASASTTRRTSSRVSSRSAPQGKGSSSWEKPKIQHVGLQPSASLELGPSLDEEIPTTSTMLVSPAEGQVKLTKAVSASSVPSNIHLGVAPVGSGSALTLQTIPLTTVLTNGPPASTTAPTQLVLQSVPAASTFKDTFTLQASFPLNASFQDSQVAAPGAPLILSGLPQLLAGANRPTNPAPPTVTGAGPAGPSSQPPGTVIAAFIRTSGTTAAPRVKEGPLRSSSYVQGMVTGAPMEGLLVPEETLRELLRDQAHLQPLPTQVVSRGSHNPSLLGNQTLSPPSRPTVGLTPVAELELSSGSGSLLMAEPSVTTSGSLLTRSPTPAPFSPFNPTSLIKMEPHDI
Chain of ETV1 (P50549 whole entry): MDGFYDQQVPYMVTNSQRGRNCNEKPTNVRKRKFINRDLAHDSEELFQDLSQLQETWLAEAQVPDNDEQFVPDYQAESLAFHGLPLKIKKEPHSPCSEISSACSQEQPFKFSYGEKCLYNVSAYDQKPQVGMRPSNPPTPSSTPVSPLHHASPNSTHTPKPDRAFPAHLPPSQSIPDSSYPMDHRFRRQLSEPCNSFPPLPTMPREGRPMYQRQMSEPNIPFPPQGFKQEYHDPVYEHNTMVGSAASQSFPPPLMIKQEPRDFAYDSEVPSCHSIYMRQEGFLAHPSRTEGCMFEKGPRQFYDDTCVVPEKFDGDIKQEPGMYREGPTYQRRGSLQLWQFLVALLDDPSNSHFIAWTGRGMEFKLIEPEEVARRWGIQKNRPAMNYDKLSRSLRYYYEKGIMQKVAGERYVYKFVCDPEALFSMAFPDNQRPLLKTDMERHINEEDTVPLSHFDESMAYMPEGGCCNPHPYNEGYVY
Chain of ETV5 (P41161 whole entry): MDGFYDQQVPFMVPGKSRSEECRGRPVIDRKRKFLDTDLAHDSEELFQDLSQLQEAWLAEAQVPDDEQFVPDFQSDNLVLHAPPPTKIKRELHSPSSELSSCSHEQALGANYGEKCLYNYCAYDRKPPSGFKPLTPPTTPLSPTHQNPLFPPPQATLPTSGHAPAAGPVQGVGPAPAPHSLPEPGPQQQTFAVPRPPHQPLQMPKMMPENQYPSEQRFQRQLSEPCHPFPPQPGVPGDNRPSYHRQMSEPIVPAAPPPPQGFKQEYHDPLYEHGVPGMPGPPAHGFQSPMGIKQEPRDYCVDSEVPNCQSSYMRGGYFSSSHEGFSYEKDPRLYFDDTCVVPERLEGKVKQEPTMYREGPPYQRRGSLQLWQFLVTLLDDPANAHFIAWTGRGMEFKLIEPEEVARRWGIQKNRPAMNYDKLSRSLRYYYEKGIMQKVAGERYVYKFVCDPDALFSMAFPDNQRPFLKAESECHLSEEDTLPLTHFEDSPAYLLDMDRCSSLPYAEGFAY
Chain of ELF1 (P32519 whole entry): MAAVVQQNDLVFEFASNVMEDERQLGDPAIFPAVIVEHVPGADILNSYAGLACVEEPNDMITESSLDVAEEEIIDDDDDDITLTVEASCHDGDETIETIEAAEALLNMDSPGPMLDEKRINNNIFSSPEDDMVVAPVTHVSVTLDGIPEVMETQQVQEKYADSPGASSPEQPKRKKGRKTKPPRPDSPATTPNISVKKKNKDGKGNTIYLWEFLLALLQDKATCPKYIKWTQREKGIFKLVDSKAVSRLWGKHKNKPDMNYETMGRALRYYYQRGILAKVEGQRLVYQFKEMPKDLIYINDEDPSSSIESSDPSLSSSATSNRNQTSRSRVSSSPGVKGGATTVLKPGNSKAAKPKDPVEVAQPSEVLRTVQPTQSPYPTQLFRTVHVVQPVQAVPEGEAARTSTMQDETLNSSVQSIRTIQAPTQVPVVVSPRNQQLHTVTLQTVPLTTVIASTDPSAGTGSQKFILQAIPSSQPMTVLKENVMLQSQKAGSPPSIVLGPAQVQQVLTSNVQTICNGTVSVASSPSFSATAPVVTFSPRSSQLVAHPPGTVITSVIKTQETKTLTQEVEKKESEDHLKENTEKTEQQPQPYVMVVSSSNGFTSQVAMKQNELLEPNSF

Which results are given for TACAAC?
binding signal (FLI1): 1.16 fold enrichment (6-mer frequency, TF over GST control); binding signal (ELK1): 1.17 fold enrichment (6-mer frequency, TF over GST control); binding signal (GABPA): 1.16 fold enrichment (6-mer frequency, TF over GST control); binding signal (ERG): 1.14 fold enrichment (6-mer frequency, TF over GST control); binding signal (ELF1): 1.16 fold enrichment (6-mer frequency, TF over GST control); binding signal (EHF): 1.14 fold enrichment (6-mer frequency, TF over GST control); binding signal (SPI1): 1.08 fold enrichment (6-mer frequency, TF over GST control); binding signal (SPIB): 1.18 fold enrichment (6-mer frequency, TF over GST control); binding signal (ELK3): 1.23 fold enrichment (6-mer frequency, TF over GST control); binding signal (FEV): 1.17 fold enrichment (6-mer frequency, TF over GST control); binding signal (ETV5): 1.13 fold enrichment (6-mer frequency, TF over GST control); binding signal (SPIC): 1.22 fold enrichment (6-mer frequency, TF over GST control); binding signal (ELF4): 1.11 fold enrichment (6-mer frequency, TF over GST control); binding signal (ELK4): 1.07 fold enrichment (6-mer frequency, TF over GST control); binding signal (ETV2): 1.09 fold enrichment (6-mer frequency, TF over GST control); binding signal (ELF3): 1.02 fold enrichment (6-mer frequency, TF over GST control); binding signal (ETV1): 1.13 fold enrichment (6-mer frequency, TF over GST control)

What does the source list for AAGTGT?
binding signal (FLI1): 1.18 fold enrichment (6-mer frequency, TF over GST control); binding signal (ELK1): 1.29 fold enrichment (6-mer frequency, TF over GST control); binding signal (GABPA): 1.32 fold enrichment (6-mer frequency, TF over GST control); binding signal (ERG): 1.44 fold enrichment (6-mer frequency, TF over GST control); binding signal (ELF1): 1.24 fold enrichment (6-mer frequency, TF over GST control); binding signal (EHF): 1.24 fold enrichment (6-mer frequency, TF over GST control); binding signal (SPI1): 1.6 fold enrichment (6-mer frequency, TF over GST control); binding signal (SPIB): 1.38 fold enrichment (6-mer frequency, TF over GST control); binding signal (ELK3): 1.37 fold enrichment (6-mer frequency, TF over GST control); binding signal (FEV): 1.28 fold enrichment (6-mer frequency, TF over GST control); binding signal (ETV5): 1.33 fold enrichment (6-mer frequency, TF over GST control); binding signal (SPIC): 1.6 fold enrichment (6-mer frequency, TF over GST control); binding signal (ELF4): 1.3 fold enrichment (6-mer frequency, TF over GST control); binding signal (ELK4): 1.21 fold enrichment (6-mer frequency, TF over GST control); binding signal (ETV2): 1.37 fold enrichment (6-mer frequency, TF over GST control); binding signal (ELF3): 1.43 fold enrichment (6-mer frequency, TF over GST control); binding signal (ETV1): 1.39 fold enrichment (6-mer frequency, TF over GST control)
